# This is one part of a sample in which hits are shown more often than they occur.
# Shiga toxin inh – blocks Shiga toxin action in Vero cells; inhibition, % at 38.7 µM; 9.2% of 290,000 active; Vero cells, Shiga toxin protein synthesis inhibition reporter; in the data active = inhibition mostly above about 28%, no sharp cut-off; inactive = mostly below about 43%; note: 0% is about no effect
# NS1 inh – blocks influenza NS1 protein function; Potency, µM (highest dose often 46.1 µM), for the others: at the top dose activity, positive = more growth; 0.4% of 270,000 active; AID 2326; calls by dose curve; note: potency is the fitted concentration of half-maximal effect; actives are rising curves; nearly all actives have a fitted effect of over 50% in size
#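 Read-out: OD600 growth recovery of NS1-expressing budding yeast. Cells grown overnight at 30C in -URA glucose medium, washed, resuspended and diluted 1:100 in 2% galactose assay medium, pH 6.0. Same strain lacking NS1 served as positive control.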
# Cycloheximide cs – counter-screen hit for Shiga toxin inhibitors, cycloheximide | max response, % | 12% of 300,000 active | cell reporter, cycloheximide protein synthesis inhibition counterscreen; in the data active = max response mostly above about 13%, no sharp cut-off; inactive = mostly below about 14%; note: read at 38.3 µM for the half of the compounds with a filed dose; 0% is about no effect
# SARS PLpro yeast – inhibitors of SARS-CoV papain-like protease in yeast; S. cerevisiae expressing SARS-CoV PLpro, growth rescue; Potency, µM (titrated, usually from 32.9 µM), for inactives: top-dose activity, positive = growth rescue, hits mostly activators; 0.19% of 330,000 active; calls by dose curve; note: potency is the fitted concentration of half-maximal effect; 0% is about no effect; nearly all actives have a fitted effect of over 55% in size
# Tb PYK inh – blocks Trypanosoma brucei pyruvate kinase; AID 624173; Potency, µM (titrated, usually from 76.8 µM), for inactives: top-dose activity, negative = inhibition, most hits filed as inhibitors; TbPYK enzyme, Kinase-Glo Plus ATP luminescence, 45 min; 0.12% of 410,000 active; note: potency is the fitted concentration of half-maximal effect; % is set by controls: 0 for no effect and ±100 for the full control effect; nearly all actives have a fitted effect of over 50% in size
#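 Luminescent Kinase-Glo Plus end-point after 45 min room-temperature reaction of T. brucei pyruvate kinase started with 130 uM ADP (final). Buffer TEA 50 mM pH 7.2 with KCl, MgCl2, BSA, Tween-20; titration-based qHTS with fitted concentration-effect curves.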
# LmPK inh – inhibitors of Leishmania mexicana pyruvate kinase; purified LmPK, Kinase-Glo ATP luminescence, 1 h; Q27686; 0.37% of 290,000 active; Potency, µM (doses to about 57.5 µM), for the others: at the highest dose activity change, negative = inhibition, actives largely listed as inhibitors; note: potency is the fitted concentration of half-maximal effect; % is set by controls: 0 for no effect and ±100 for the full control effect
# Target sequence (Q27686 whole entry, looked up): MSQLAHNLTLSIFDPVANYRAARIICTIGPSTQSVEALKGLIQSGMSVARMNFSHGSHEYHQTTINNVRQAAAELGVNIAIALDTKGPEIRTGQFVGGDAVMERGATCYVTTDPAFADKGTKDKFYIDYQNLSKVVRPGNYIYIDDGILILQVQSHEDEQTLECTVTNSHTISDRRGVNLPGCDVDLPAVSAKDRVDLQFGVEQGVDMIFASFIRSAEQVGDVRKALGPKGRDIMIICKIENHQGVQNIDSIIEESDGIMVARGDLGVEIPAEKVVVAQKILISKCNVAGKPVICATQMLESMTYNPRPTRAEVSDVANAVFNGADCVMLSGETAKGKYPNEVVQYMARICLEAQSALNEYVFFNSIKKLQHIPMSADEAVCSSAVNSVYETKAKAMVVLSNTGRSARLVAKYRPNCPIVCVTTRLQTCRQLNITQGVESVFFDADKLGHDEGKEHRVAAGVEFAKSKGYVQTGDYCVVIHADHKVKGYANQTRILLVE
#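 Purified LmPK (0.1 nM) with 0.5 mM PEP and 0.1 mM ADP in imidazole buffer pH 7.2 with MgCl2/KCl, 1 h at room temperature. ATP formed was read by luciferase luminescence and normalized to no-enzyme and uninhibited controls.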
# Active calls of the source: *; ? = inconclusive; nt = no result shown; [ ] = dose if it differs, or a comment. Unless noted, calls come from the whole dose curve; as a rule, active = well fitted curve in the direction sought with a large enough effect; inconclusive = small, poorly fitted or top-dose-only effect, or another doubt; inactive = no such curve, though single readings can be large; an effect the other way counts as inactive or inconclusive.
SMILES,Shiga toxin inh,NS1 inh,Cycloheximide cs,SARS PLpro yeast,Tb PYK inh,LmPK inh
C(=C\c1ccccc1)/C=N/Nc1nc2ccccc2[nH]1,89*,-11%,27*,-14%,3%,-12%
CC(C)(C)NC(=O)COc1ccc2oc3c(c2c1)CCCC3,60,-13%,18*,-2%,7%,0%
O=C(NC(=S)Nc1cccc2c(O)cccc12)c1ccco1,109*,-21%,26*,-5%,-2%,-3%
O=C(Nc1ccon1)c1cc2c(s1)CCCC2,64*,-45%,35*,-19%,-17%,?
CC(=O)Nc1ccc(C23CC4CC(CC(C4)C2)C3)cc1,26,-12%,14,1%,1%,3%
COC(=O)c1cc(S(=O)(=O)NCC(C)c2ccccc2)c[nH]1 (configuration not stated),nt,nt,nt,nt,11%,nt
CCOC(=O)c1[nH]c(C)c(/C(O)=C2\C(=O)C(=O)N(CCCN3CCOCC3)C2c2cccs2)c1C (configuration not stated),57,1%,19*,-2%,-3%,2%
COc1ccc(CNC(=O)C2CCN(c3nnc(-n4cccc4CNc4ccc(C)cc4)s3)CC2)c(OC)c1,nt,nt,nt,nt,6%,nt
C[C@H](NC(=O)c1ncn2c1C(=O)NC[C@@H]2C)C(=O)OC(C)(C)C,nt,nt,nt,nt,1%,nt
CCOc1ccc(CNc2ccc3c(c2)ncn3C(C)(C)C)cc1,40*,-6%,24*,8%,-7%,-8%
FC(F)(F)Oc1ccc(NC2=NCCCS2)cc1,39*,3%,33*,-2%,1%,6%
CCC(Sc1nc2nccnc2c(=O)n1Cc1ccc(F)cc1)C(=O)NC1CCCCC1 (configuration not stated),nt,nt,nt,nt,0%,nt
COc1ccc(C(=O)NC(=S)N(Cc2ccccc2)Cc2ccccc2)cc1,144*,-82%,32*,0%,-3%,9%
CC1(C)S[C@@H]2[C@H](NC(=O)[C@H](NC(=O)N3CCN(S(C)(=O)=O)C3=O)c3ccccc3)C(=O)N2[C@H]1C(=O)O,nt,nt,nt,nt,-10%,nt
Cc1c(CC(=O)N2CCCCC2)c(=O)oc2c(C)c3occ(C(C)(C)C)c3cc12,nt,nt,nt,nt,3%,nt
CN(c1cccc(NC(=O)Nc2cccc(Cl)c2)c1)S(C)(=O)=O,94*,-3%,37*,1%,-23%,2%
Cc1nn(Cc2ccccc2)c(C)c1/C=N/NC(=O)c1ccccc1O,99*,-11%,42*,-2%,0%,3%
N#C/C(C(=O)c1ccccc1)=C1/CCCN1,52,0%,19,4%,-1%,2%
Cc1cccc(CN2CCc3c(OCC(=O)NCc4ccco4)cccc3C2=O)c1,18,-21%,13*,-3%,1%,3%
CCOC(=O)Cn1c(=O)oc2cc(S(=O)(=O)Nc3ccccc3F)ccc21,nt,nt,nt,nt,-1%,nt
COc1cc(/C=N\NC(=O)c2ccc(C)nc2)ccc1OC(=O)c1cccc(F)c1,-2,8%,-3,-2%,-9%,-1%
O=C(CC1NCCNC1=O)Nc1cccc(F)c1 (configuration not stated),nt,nt,nt,nt,-3%,nt
CCOC(=O)C1=CCN(S(=O)(=O)c2ccc(C)cc2)C1c1cccc(Br)c1 (configuration not stated),nt,nt,nt,nt,3%,nt
COc1ccc(C2(c3ccc(OC)cc3)NC(=O)N(CC(=O)Nc3cc(C)ccc3OC)C2=O)cc1,116*,10%,33*,5%,-1%,4%
CCOc1ccc(NC(=O)CSc2ncn[nH]2)c([N+](=O)[O-])c1,-5,-1%,-3,-3%,-9%,1%
SMILES,Shiga toxin inh,NS1 inh,Cycloheximide cs,SARS PLpro yeast,Tb PYK inh,LmPK inh
CC(C)(C)C(=O)Nc1nc(-c2ccccc2)ns1,84*,3%,58*,-32%,3%,3%
NC(=O)CSc1nnc(COc2ccccc2)n1Cc1ccco1,18,-1%,1,2%,0%,-3%
CCOC(=O)CSc1ncc(-c2ccc([N+](=O)[O-])cc2)[nH]1,37,-21%,-2,-20%,-8%,-4%
COc1ccccc1Nc1nc(N)nc(CSc2ncccn2)n1,96*,-1%,28*,2%,-10%,-14%
COc1ccccc1/C=C1/SC(=S)N(CCC(=O)Nc2cccnc2)C1=O,10*,9%,36*,?,0%,-8%
CCCCCCCCO,nt,nt,nt,-4%,-12%,nt
O=C(Nc1cccnc1)C1Cc2c(-c3ccco3)ccnc2O1 (configuration not stated),nt,nt,nt,nt,0%,nt
COc1ccc(CNC(=O)COC(=O)c2ccc3ccccc3n2)cc1,nt,nt,nt,-2%,-3%,nt
CCOC(=O)c1c(C)[nH]c(CCC(=O)NCc2ccccc2C)c1C,nt,nt,nt,nt,-7%,nt
CCC(=O)Nc1cc(-c2cn3cccnc3n2)ccc1OC,nt,nt,nt,nt,-1%,nt
CCOc1ccc(NC(=O)c2oc3ccccc3c2NC(=O)C(C)Oc2ccccc2)cc1 (configuration not stated),nt,nt,nt,nt,-8%,nt
Cc1cc(OCC(=O)N2CCOCC2)ccc1NC(=O)c1ccccc1C,19,16%,21*,-1%,-4%,-5%
CC(C)c1ccc(NS(=O)(=O)c2ccc3nc(-c4ccccc4)[nH]c3c2)cc1,nt,nt,nt,nt,-4%,nt
O=C(CCOc1ccccc1)N(Cc1cccnc1)c1nc2ccc(F)cc2s1,nt,nt,nt,nt,-6%,nt
COc1ccccc1N1C(=O)C2CC(C)=C(C)CC2C1=O (configuration not stated),7,-4%,6,0%,1%,-2%
Cc1nc2cc(NC(=O)c3cccc(S(C)(=O)=O)c3)ccc2o1,35,-5%,13*,10%,-4%,-5%
CCOC(=O)CCSc1nc(C)c2cc(C)ccc2n1,75*,-79%,30*,-11%,-6%,5%
CCOC(=O)c1c(C)[nH]c(C(=O)NNC(=O)c2ccc(Br)cc2)c1C,nt,nt,nt,5%,5%,nt
CC(=O)Nc1ccc2c(=O)n(-c3ccccc3)sc2c1,nt,nt,nt,nt,7.1µM*,nt
Cn1c(C(C#N)C(=O)c2ccco2)nc2ccccc21 (configuration not stated),71*,-57%,34*,2%,-3%,-4%
Cc1ccc(NC(=O)CSc2nnc3scc(-c4ccccc4)n23)cc1,nt,nt,nt,nt,-1%,nt
O=C(COc1ccc(Cl)cc1Cl)Nc1ccccc1NS(=O)(=O)c1cccs1,94*,7%,47*,0%,-9%,8%
Cc1cc(OCc2nc(-c3cccs3)no2)cc(C)c1Cl,42*,-1%,37*,-17%,1%,-3%
O=C(COc1ccc(C(=O)NCCN2CCOCC2)cc1)Nc1cccc(C(F)(F)F)c1,nt,nt,nt,0%,6%,nt
C=CCN(CC=C)C(=O)C1CCN(Cc2ccc(OCc3ccccc3)cc2)CC1,nt,-56%,18*,9%,19%,3%
